Inconclusive results are not listed. A call without a number means that no potency is given here. Active and inactive are the calls of the source. Unless noted, calls come from the whole dose curve; as a rule, active = well fitted curve in the direction sought with a large enough effect; inconclusive = small, poorly fitted or top-dose-only effect, or another doubt; inactive = no such curve, though single readings can be large; an effect the other way counts as inactive or inconclusive.
Experiments:
[1] = Cytometric Cell-Based qHTS for Inhibitors of the mTORC1 Signaling Pathway in MEF (Tsc2-/-, p53-/-) Cells (AID 2660);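 note: percent of cells above a phospho-rpS6 to PI ratio cutoff in each well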
Summary of the method: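 Tsc2-/-, p53-/- MEFs (empty vector) exposed to compound 24 h at 37 C, fixed, stained with Alexa-488 anti-phospho-rpS6 Ser235/236 and propidium iodide. Acumen laser scanning; phospho-S6/PI ratio thresholded against 7.5 nM rapamycin, reported as % positive cells.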

[2] = High Content Imaging Cell-Based qHTS for Inhibitors of the mTORC1 Signaling Pathway in MEF (Tsc2-/-, p53-/-) Cells (AID 2666); details: at 38.3 µM (top of the series);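 note: percent of cells scored positive for phospho-rpS6 Ser235/236 immunostaining by imaging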
Summary of the method: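 Tsc2-/-, p53-/- MEFs (empty-vector stable) grown in DMEM + 10% FBS were exposed to compounds for 24 hrs at 37 degree Celsius, fixed, and stained with Alexa-488 anti-phospho-rpS6 Ser235/236 plus Hoechst. Imaging gave the percentage of positive cells per well.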

[3] = High Content Imaging Cell-Based qHTS for Inhibitors of the mTORC1 Signaling Pathway in MEF Cells (AID 2667);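 note: Tsc2-/- p53-/- MEFs stably re-expressing wild-type Tsc2 exposed 24 h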
Summary of the method: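 Tsc2-/-, p53-/- MEFs stably re-expressing WT Tsc2, grown in DMEM + 10% FBS, were treated with compounds for 24 hrs at 37 degree Celsius, fixed, and stained with Alexa-488 phospho-rpS6 Ser235/236 antibody plus Hoechst; results given as % positive cells.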

[4] = Cytometry Cell-Based qHTS for Inhibitors of the mTORC1 Signaling Pathway in MEF cells (AID 2668);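 note: Tsc2-/- p53-/- mouse embryonic fibroblasts stably re-expressing wild-type Tsc2; percent cells positive for phospho-rpS6 Ser235/236 relative to propidium iodide stain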
Summary of the method: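 Phospho-rpS6 (Ser235/236) immunofluorescence over PI signal, scored as % positive cells using thresholds from 7.5 nM rapamycin and DMSO wells, after 24 h compound exposure of WT-Tsc2-rescued Tsc2-/-, p53-/- MEFs. PI cell count recorded for viability.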

[5] = biological target: Ubiquitin carboxyl-terminal hydrolase 2 (Homo sapiens) (UniProt O75604); assay: qHTS Validation Assay for Inhibitors of Ubiquitin-specific Protease USP2a Using CHOP2 as the Reporter (AID 463106)
Ubiquitin carboxyl-terminal hydrolase 2 (Homo sapiens), sequence (O75604 whole entry, looked up): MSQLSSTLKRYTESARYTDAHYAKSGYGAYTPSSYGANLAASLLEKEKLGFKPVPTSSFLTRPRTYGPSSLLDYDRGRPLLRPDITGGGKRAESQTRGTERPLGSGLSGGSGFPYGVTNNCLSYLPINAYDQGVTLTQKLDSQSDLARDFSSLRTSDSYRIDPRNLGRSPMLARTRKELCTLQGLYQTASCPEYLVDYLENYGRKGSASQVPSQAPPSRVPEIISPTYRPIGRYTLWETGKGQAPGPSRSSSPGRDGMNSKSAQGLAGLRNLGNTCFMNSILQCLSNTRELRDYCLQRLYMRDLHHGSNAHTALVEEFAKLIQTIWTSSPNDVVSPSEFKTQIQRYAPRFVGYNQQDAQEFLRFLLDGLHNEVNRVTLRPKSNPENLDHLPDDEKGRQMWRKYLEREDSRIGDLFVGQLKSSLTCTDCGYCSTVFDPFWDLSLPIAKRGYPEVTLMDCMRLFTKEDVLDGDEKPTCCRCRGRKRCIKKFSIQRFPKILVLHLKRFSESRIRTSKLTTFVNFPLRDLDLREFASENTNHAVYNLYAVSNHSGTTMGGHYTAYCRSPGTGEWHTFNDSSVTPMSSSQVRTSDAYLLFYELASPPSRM
Summary of the method: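 Readout was coupled fluorescence (Ex 485/Em 531 nm), read 60 min after adding 25 nM final Ub-CHOP2 and 25 nM reporter substrate. Beforehand, 10 nM final USP2 core had 30 min at RT with compound in pH 8.0 buffer. Curves were fitted after normalization to NEM and flagged for artifacts using time-zero reads.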

[6] = biological target: Tumor susceptibility gene 101 protein (Homo sapiens) (UniProt Q99816); assay: qHTS Validation Assay for Iinhibitors of HIV-1 Budding by Blocking the Interaction of PTAP/TSG101 (AID 485342; calls by dose curve)
Tumor susceptibility gene 101 protein (Homo sapiens), sequence (Q99816 whole entry, looked up, the tested form may be a part): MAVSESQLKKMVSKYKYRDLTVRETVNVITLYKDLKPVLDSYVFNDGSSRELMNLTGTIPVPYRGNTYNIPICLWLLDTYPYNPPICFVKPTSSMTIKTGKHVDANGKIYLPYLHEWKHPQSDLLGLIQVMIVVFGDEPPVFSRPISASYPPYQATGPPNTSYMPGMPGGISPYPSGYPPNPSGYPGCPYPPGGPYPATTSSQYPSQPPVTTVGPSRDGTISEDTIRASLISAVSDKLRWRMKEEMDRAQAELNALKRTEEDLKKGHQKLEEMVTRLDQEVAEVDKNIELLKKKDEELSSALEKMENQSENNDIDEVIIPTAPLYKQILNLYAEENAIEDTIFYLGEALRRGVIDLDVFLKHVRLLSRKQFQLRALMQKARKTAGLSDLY
Summary of the method: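 Fluorescence polarization of 50 nM FITC-PTAP peptide bound to 10 uM Tsg101 binding domain was read after 20 min room-temperature incubation with compounds, in 10 mM HEPES pH 7.5, 0.15 M NaCl, 0.01% Tween 20.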

[7] = biological target: Beta-2 adrenergic receptor (Homo sapiens) (UniProt P07550); assay: qHTS validation assay of beta-arrestin-biased ligands of beta2-adrenergic receptor (AID 485366)
Beta-2 adrenergic receptor (Homo sapiens), sequence (P07550 whole entry, looked up): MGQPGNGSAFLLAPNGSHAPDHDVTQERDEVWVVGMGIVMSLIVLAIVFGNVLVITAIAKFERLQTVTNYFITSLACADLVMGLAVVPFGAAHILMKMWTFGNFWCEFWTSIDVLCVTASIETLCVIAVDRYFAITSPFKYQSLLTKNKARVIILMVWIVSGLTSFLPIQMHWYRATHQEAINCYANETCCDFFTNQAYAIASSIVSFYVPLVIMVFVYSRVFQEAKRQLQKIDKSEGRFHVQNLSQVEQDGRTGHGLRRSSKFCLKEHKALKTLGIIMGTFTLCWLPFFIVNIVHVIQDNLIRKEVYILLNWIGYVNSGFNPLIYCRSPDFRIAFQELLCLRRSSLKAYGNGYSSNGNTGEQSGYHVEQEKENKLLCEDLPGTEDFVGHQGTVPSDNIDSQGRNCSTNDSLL
Summary of the method: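 qHTS, Tango cells, 1500 cells/well, DMEM + 1% FBS. Cpd 18 hr at 37 degrees C. Luciferin/ATP/CoA detection mix, 15 min RT, luminescence read. %Activity from corrected signal; CRC fit, curve class.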

[8] = biological target: Chromobox protein homolog 1 (Homo sapiens) (UniProt P83916); assay: qHTS Validation Assay for Inhibitors of HP1-beta Chromodomain Interactions with Methylated Histone Tails (AID 488953); note: potency is the fitted concentration of half-maximal effect; nearly all actives have a fitted effect of over 50% in size
Chromobox protein homolog 1 (Homo sapiens), sequence (P83916 whole entry, looked up): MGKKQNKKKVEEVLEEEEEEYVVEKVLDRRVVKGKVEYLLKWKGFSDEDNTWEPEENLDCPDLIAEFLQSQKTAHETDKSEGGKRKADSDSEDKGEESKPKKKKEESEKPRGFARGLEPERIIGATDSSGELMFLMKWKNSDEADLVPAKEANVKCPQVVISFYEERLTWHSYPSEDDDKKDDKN
Summary of the method: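 AlphaScreen proximity signal from streptavidin donor and nickel chelate acceptor beads (final 10 ug/mL) after 30 min dark incubation. Compounds had 30 min at room temperature with preformed complex of 50 nM HP1-beta and 50 nM b-H3(1-18)K9me3 in PBS pH 7.4 with 0.01% Tween-20.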

[9] = biological target: Methanococcus maripaludis chaperonin (MmCpn) (UniProt Q6LX38); assay: High-Throughput Screening for Modulators of Cytosolic Chaperonin Activity: MmCpn Primary Screen (AID 488978);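 note: 50 nM MmCpn enzyme hydrolysing 30 µM ATP at 37 °C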
Methanococcus maripaludis chaperonin (MmCpn), sequence (Q6LX38 1-543): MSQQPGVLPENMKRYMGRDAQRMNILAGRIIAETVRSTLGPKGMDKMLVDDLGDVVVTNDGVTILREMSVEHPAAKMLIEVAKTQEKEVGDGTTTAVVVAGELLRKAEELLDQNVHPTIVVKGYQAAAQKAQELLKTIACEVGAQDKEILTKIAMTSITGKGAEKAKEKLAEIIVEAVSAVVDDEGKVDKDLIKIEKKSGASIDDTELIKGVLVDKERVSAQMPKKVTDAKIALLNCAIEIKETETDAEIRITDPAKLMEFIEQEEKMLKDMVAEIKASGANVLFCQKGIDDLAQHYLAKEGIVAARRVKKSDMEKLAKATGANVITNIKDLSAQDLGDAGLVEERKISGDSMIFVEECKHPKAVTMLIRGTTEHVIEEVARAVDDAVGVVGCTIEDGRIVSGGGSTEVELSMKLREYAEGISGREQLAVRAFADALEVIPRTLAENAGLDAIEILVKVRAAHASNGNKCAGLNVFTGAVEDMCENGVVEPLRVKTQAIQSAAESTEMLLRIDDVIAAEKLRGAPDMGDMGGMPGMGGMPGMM
Summary of the method: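 ATPase activity of 50 nM MmCpn was assayed with 30 uM ATP, 10 minutes at 37C, after a 5 min compound preincubation at room temperature. ADP production was read as HTRF emission at 590 and 665 nm.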

[10] = biological target: D(1A) dopamine receptor (Homo sapiens) (UniProt P21728); assay: HTS Assay for Allosteric Agonists of the Human D1 Dopamine Receptor: Primary Screen for Agonists (AID 488981)
D(1A) dopamine receptor (Homo sapiens), sequence (P21728 whole entry, looked up): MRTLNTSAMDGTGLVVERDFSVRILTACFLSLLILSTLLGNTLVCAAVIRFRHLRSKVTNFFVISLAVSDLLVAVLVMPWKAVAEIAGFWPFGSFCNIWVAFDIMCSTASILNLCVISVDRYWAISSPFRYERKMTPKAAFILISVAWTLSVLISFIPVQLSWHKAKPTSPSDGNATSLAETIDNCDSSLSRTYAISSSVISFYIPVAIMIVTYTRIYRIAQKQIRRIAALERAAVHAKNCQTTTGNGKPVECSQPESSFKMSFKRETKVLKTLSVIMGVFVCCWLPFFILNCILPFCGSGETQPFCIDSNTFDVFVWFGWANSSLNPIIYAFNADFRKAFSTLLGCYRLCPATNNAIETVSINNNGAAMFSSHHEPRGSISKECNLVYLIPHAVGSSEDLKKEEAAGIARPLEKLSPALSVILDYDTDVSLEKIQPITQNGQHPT
Summary of the method: (§1)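 Calcium flux in an inducible, force-coupled HEK293 Trex D1 line (overnight at 30 C): agonist mode is the 180 s kinetic read after compound; potentiator mode is the following 180 s read after dopamine at EC20.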

[11] = biological target: D(1A) dopamine receptor (Homo sapiens) (UniProt P21728); assay: HTS Assay for Allosteric Agonists of the Human D1 Dopamine Receptor: Primary Screen for Potentiators (AID 488982)
Summary of the method: as §1

[12] = Validation screen for small molecules that induce genotoxicity in human embryonic kidney (HEK293T) cells expressing luciferase-tagged ELG1 (AID 493106)
Summary of the method: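 ELG1-luciferase reporter readout (ONE-Glo, 30 min, room temperature) after 16 hr compound treatment at 37 °C of HEK293T cells at 2,000 per well. Rising luminescence flags genotoxic stress.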

[13] = qHTS for Inhibitors of Cell Surface uPA Generation: Validation Assay (AID 493164);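 note: RAW 264.7 macrophage cells exposed to compound for 18 h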
Summary of the method: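 ATP-Lite luminescence read-out: ATP remains high when uPA activity-dependent LF translocation into the cytoplasm is blocked. RAW 264.7 cells, 18 h compound exposure at 37 C; 7-point titration, 2.45 nM to 38.3 uM final.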

[14] = biological target: Phosphoglycerate kinase, glycosomal (Trypanosoma brucei brucei) (UniProt P07378); assay: qHTS Validation Assay to Find Inhibitors of Phosphoglycerate Kinase (AID 504547)
Phosphoglycerate kinase, glycosomal (Trypanosoma brucei brucei), sequence (P07378 whole entry, looked up): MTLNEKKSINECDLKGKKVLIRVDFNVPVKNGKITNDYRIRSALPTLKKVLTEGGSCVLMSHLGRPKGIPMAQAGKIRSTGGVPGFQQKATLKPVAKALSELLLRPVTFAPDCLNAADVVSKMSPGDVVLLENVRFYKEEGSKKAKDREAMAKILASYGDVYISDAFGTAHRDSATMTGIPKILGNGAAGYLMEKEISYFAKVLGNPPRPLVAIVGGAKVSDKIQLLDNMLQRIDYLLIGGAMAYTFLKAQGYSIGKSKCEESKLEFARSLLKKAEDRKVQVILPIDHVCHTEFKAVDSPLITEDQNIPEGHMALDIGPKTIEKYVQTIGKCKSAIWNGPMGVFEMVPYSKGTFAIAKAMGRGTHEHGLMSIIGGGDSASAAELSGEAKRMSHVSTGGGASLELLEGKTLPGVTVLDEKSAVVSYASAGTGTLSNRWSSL
Summary of the method: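 Luminescence end-point (Kinase-Glo Plus, 10 min) after a 60 min room-temperature coupled reaction. GAPDH at 100nM final supplies 1,3-BPG to PGK. Buffer: 100mM TEA pH 7.6, 5mM MgCl2, 0.01% Tween-20. Wells lacking PGK served as controls.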

[15] = biological target: phosphoglycerate mutase (Leishmania major) (UniProt Q4Q090); assay: qHTS Validation Assay to Find Inhibitors of Phosphoglycerate Mutase (AID 504548)
phosphoglycerate mutase (Leishmania major), sequence (Q4Q090 1-553): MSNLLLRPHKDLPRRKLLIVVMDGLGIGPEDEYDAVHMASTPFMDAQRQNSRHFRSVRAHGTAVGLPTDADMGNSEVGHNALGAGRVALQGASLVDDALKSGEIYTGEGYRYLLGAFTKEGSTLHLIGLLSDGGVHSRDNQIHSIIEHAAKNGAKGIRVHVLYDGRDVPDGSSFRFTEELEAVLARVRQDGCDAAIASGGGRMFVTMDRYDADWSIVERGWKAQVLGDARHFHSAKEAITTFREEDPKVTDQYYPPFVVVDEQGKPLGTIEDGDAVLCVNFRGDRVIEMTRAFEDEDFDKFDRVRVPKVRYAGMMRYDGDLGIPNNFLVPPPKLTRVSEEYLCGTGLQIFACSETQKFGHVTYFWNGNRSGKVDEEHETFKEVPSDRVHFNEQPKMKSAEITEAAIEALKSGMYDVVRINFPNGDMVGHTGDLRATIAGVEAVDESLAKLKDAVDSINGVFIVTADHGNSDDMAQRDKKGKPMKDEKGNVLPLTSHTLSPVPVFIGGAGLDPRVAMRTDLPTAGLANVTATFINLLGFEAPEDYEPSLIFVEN
Summary of the method: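 Lm PGAM at 1.25 nM final with substrate in 100 mM TEA pH 7.6, 5 mM MgCl2, 0.01% Tween-20; 45 min at room temperature. Kinase-GloPlus added, 10 min, end-point luminescence read.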

[16] = qHTS for Inhibitors of ATXN expression: Validation (AID 588378); note: nearly all actives have a fitted effect of over 75% in size
Summary of the method: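 Luciferase luminescence (Bright-Glo) from an ATXN2-FFLuc HEK293 line after 24 h compound exposure at 37 °C, preceded by a CellTiter-Fluor fluorescence viability read. Serial dilutions of a reference ATXN2 inhibitor and a luciferase inhibitor served as controls.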

[17] = biological target: Glutaminase kidney isoform, mitochondrial (Homo sapiens) (UniProt O94925); assay: qHTS for Inhibitors of Glutaminase (GLS): LOPAC Validation (AID 624146);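 note: glutamate product detected by oxidase and peroxidase coupled Amplex red fluorescence gain; nearly all actives have a fitted effect of over 60% in size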
Glutaminase kidney isoform, mitochondrial (Homo sapiens), sequence (O94925 whole entry, looked up, canonical isoform): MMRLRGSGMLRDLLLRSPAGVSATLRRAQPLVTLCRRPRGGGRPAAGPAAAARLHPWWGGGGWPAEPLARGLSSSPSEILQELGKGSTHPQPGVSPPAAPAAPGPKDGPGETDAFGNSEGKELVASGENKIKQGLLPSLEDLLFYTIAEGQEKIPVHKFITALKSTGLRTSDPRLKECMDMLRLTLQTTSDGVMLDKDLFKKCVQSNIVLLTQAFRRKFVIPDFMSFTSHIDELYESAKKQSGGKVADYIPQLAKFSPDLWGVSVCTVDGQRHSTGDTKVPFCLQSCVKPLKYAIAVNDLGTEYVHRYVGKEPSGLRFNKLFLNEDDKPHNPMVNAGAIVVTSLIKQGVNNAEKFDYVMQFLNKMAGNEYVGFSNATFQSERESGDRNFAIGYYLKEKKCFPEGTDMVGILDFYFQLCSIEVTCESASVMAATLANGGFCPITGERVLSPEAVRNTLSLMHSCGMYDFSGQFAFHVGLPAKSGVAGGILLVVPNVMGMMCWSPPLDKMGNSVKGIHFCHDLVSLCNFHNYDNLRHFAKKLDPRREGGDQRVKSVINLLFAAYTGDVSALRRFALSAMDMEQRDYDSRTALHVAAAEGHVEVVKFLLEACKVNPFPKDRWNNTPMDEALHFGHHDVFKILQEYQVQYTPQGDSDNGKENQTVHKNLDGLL
Summary of the method: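 hKGA in 45 mM KH2PO4 pH 8.2, 0.02% Tween-20 with pin-transferred compounds; 1 mM L-glutamine (stock) plus glutamate oxidase/HRP/Amplex Red coupling added. Fluorescence read initially and after 30 min at RT.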

[18] = qHTS of Trypanosoma Brucei Inhibitors: LOPAC Validation (AID 624147)
Summary of the method: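 Glycolytic pyruvate kinase of T. brucei was incubated with substrate, test compound and 130 uM ADP for 45 minutes at room temperature. Luminescent Kinase-Glo Plus signal was measured after 10 minutes.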

[19] = biological target: Glucagon-like peptide 1 receptor (Homo sapiens) (UniProt P43220); assay: qHTS of GLP-1 Receptor Agonists: LOPAC Validation (AID 624148);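 note: luminescence from a luciferase reporter switched on by cAMP; higher luminescence signal means agonism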
Glucagon-like peptide 1 receptor (Homo sapiens), sequence (P43220 whole entry, looked up): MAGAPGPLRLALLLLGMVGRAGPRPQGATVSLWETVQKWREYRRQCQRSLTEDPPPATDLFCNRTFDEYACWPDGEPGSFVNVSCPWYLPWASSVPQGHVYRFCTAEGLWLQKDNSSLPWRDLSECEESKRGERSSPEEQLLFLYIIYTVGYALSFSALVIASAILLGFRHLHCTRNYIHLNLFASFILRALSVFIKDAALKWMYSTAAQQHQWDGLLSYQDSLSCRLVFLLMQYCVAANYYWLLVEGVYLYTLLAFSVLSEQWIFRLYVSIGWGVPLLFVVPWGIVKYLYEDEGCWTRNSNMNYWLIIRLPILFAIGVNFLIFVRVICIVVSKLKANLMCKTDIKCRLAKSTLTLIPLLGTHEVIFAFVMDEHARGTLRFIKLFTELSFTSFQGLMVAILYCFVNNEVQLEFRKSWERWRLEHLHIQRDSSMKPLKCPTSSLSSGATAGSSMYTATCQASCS
Summary of the method: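 Agonism scored as increased luciferase luminescence driven by cAMP in HEK293 clones carrying GLP-1R. Cells settled 12 hours, received compound for 4-6 hr at 37 deg C, 5% CO2, and were read after 12 min detection reagent at RT.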

[20] = qHTS of Nrf2 Activators: LOPAC Validation (AID 624149)
Summary of the method: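 Luciferase signal from ARE activation, read with Steady-Glo after 30 min at room temperature. Compounds were pin-transferred onto AREc32_Fluc cells (1000/well, OPTI-MEM/5% FBS, seeded overnight) and left 24 hr at 37 deg C.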

[21] = HTS Assay for Allosteric Antagonists of the Human D2 Dopamine Receptor: Hit Validation in HTRF (AID 624455);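 note: stable D1 dopamine receptor cell line scored for blocking the D1 response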
Summary of the method: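 Inhibition of the D1-mediated response was measured by HTRF. Cells used were a line stably expressing the D1 dopamine receptor.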

[22] = qHTS for compounds that reverse cellular toxicity of Amyloid beta (A-beta) peptide in yeast: LOPAC Validation Assay (AID 720559)
Summary of the method: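 Rescue of A-beta toxicity was scored as yeast growth by 600 nm absorbance after 48 hr at 30 C with compound. Normalization used DMSO (negative) and equimolar ferric chloride plus clioquinol (positive).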

[23] = qHTS for Activators of Parkin Expression: LOPAC Validation Assay (NLuc Reporter) (AID 720572)
Summary of the method: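 Compound effects on Parkin promoter activity were measured as NanoLuc luminescence after 24 h at 37 C. The neuronal reporter line also carried FLuc, which was read first. LOPAC compounds were tested at 7 concentrations, with normalization to DMSO (0%) and positive control (100%).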

[24] = qHTS for Activators of Parkin Expression: LOPAC Validation Assay (FLuc Reporter) (AID 720573)
Summary of the method: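 FLuc signal from Parkin-promoter coincidence reporter neuronal cells, normalized to DMSO and positive control (100%). Cells (1,500/well) pre-incubated 24 h, then exposed to LOPAC compounds in 7-point dose response for 24 h at 37 C, 5% CO2.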

CCc1ccc(/C=C2/SC(=S)NC2=O)cc1
outcome [1]: inactive | outcome [2]: inactive | Potency [3]: inactive | Potency [4]: inactive | Potency [5]: inactive | outcome [6]: inactive | outcome [7]: inactive | Potency [8]: 12.6 µM (active) | outcome [9]: inactive | outcome [10]: inactive | outcome [11]: inactive | Potency [12]: inactive | outcome [13]: inactive | Potency [14]: inactive | outcome [15]: inactive | Potency [16]: inactive | Potency [17]: inactive | outcome [18]: inactive | outcome [19]: inactive | outcome [20]: inactive | outcome [21]: inactive | outcome [22]: inactive | outcome [23]: inactive | Potency [24]: inactive

— PubChem BioAssay (NCATS)
